From the supplement of paper PMC9694430

Key:
Assay in all cases: thermal shift delta Tm vs DMSO control; higher = stronger stabilization (binding)
Conditions in all cases: 12.5 µM; protein concentration 2 µM
LOC_OS01G57100-cb003 = tested on: LOC_OS01G57100-cb003
Procedure, shortened: (§1)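 Heating from 25°C to 95°C at 0.05°C/s, fluorescence was recorded for 19.5 μl wells of 2 μM E. coli-expressed, purified rice kinase domain in 100 mM potassium phosphate pH 7.5, 150 mM NaCl, 10% glycerol and 5 × SYPRO Orange with compound in DMSO. Boltzmann fits gave melting temperatures for this differential scanning fluorimetry assay. The shift reported is the mean of three replicates against the DMSO-only protein.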

LOC_OS01G60330-cb001 = tested on: LOC_OS01G60330-cb001
Procedure, shortened: as §1

LOC_OS01G60700-cb002 = tested on: LOC_OS01G60700-cb002
Procedure, shortened: as §1

LOC_OS01G63280-cb003 = tested on: LOC_OS01G63280-cb003
Procedure, shortened: as §1

LOC_OS01G67340-cb003 = tested on: LOC_OS01G67340-cb003
Procedure, shortened: as §1

LOC_OS01G70970-cb002 = tested on: LOC_OS01G70970-cb002
Procedure, shortened: as §1

LOC_OS02G07810-cb001 = tested on: LOC_OS02G07810-cb001
Procedure, shortened: as §1

LOC_OS02G08530-cb003 = tested on: LOC_OS02G08530-cb003
Procedure, shortened: as §1

LOC_OS02G14120-cb001 = tested on: LOC_OS02G14120-cb001
Procedure, shortened: as §1

LOC_OS02G17970-cb001 = tested on: LOC_OS02G17970-cb001
Procedure, shortened: as §1

LOC_OS02G45750-cb003 = tested on: LOC_OS02G45750-cb003
Procedure, shortened: as §1

LOC_OS02G54510-cb004 = tested on: LOC_OS02G54510-cb004
Procedure, shortened: as §1

LOC_OS03G04050-cb001 = tested on: LOC_OS03G04050-cb001
Procedure, shortened: as §1

LOC_OS03G12390-cb001 = tested on: LOC_OS03G12390-cb001
Procedure, shortened: as §1

LOC_OS03G27990-cb004 = tested on: LOC_OS03G27990-cb004
Procedure, shortened: as §1

LOC_OS03G50450-cb001 = tested on: LOC_OS03G50450-cb001
Procedure, shortened: as §1

LOC_OS03G50810-cb003 = tested on: LOC_OS03G50810-cb003
Procedure, shortened: as §1

LOC_OS04G35114-cb001 = tested on: LOC_OS04G35114-cb001
Procedure, shortened: as §1

LOC_OS04G38480-cb003 = tested on: T1, LOC_OS04G38480-cb003
T1 sequence (whole entry): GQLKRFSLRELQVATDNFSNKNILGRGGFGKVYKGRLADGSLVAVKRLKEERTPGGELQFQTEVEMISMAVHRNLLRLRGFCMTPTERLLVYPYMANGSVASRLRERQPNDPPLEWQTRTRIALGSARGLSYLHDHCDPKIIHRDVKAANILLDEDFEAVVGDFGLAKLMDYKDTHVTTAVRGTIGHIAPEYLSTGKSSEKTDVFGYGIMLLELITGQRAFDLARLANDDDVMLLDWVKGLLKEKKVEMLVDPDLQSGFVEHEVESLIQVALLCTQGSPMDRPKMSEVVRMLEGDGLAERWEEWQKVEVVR
Procedure, shortened: as §1

LOC_OS04G41100-cb001 = tested on: T2, LOC_OS04G41100-cb001
T2 sequence (whole entry): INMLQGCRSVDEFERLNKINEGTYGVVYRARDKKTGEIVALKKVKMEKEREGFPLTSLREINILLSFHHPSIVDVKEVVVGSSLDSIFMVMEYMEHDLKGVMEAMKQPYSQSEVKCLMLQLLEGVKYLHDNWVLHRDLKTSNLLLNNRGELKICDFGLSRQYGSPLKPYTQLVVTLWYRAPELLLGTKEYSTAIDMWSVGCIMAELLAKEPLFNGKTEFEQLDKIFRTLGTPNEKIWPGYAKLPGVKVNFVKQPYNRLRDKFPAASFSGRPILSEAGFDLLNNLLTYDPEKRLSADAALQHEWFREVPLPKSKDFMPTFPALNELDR
Procedure, shortened: as §1
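Further: purified Escherichia coli-expressed rice kinase domain construct.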

Row | SMILES | thermal shift delta Tm (LOC_OS01G57100-cb003) | thermal shift delta Tm (LOC_OS01G60330-cb001) | thermal shift delta Tm (LOC_OS01G60700-cb002) | thermal shift delta Tm (LOC_OS01G63280-cb003) | thermal shift delta Tm (LOC_OS01G67340-cb003) | thermal shift delta Tm (LOC_OS01G70970-cb002) | thermal shift delta Tm (LOC_OS02G07810-cb001) | thermal shift delta Tm (LOC_OS02G08530-cb003) | thermal shift delta Tm (LOC_OS02G14120-cb001) | thermal shift delta Tm (LOC_OS02G17970-cb001) | thermal shift delta Tm (LOC_OS02G45750-cb003) | thermal shift delta Tm (LOC_OS02G54510-cb004) | thermal shift delta Tm (LOC_OS03G04050-cb001) | thermal shift delta Tm (LOC_OS03G12390-cb001) | thermal shift delta Tm (LOC_OS03G27990-cb004) | thermal shift delta Tm (LOC_OS03G50450-cb001) | thermal shift delta Tm (LOC_OS03G50810-cb003) | thermal shift delta Tm (LOC_OS04G35114-cb001) | thermal shift delta Tm (LOC_OS04G38480-cb003) | thermal shift delta Tm (LOC_OS04G41100-cb001)
1 | COC1(c2sc3c(N4CCOCC4)nc(-c4cnc(N)nc4)nc3c2C)COC1 | 0.25 °C | 2.64 °C | 0.38 °C | -0.37 °C | 0.5 °C | 0.89 °C | 0.33 °C | 2.22 °C | 0.63 °C | 0.32 °C | 1.67 °C | 3.13 °C | -0.01 °C | 0.74 °C | 0.96 °C | 4.14 °C | 0.91 °C | 2.13 °C | 1.11 °C | 0.5 °C
2 | CCOC(=O)c1cnc2ccc(-c3cncc(NS(=O)(=O)c4ccccc4)c3)cn12 | 2.2 °C | 0.95 °C | 1.04 °C | 0.47 °C | 0.76 °C | 0.2 °C | 1.1 °C | 1.79 °C | -0.08 °C | 0.87 °C | 1.34 °C | 0.07 °C | 0.25 °C | 0.45 °C | 0.16 °C | 0.7 °C | 0.65 °C | 1.78 °C | 1.81 °C | 0.65 °C
3 | O=c1cc(-c2cccc3c2Sc2ccccc2S3)oc(N2CCOCC2)c1 | 0.21 °C | 1.07 °C | 0.76 °C | 0.32 °C | -0.52 °C | -0.34 °C | 0.78 °C | 0.47 °C | 0.45 °C | 0.59 °C | 0.06 °C | -0.02 °C | 0.45 °C | 0.59 °C | -0.19 °C | -0.07 °C | 0.13 °C | -0.05 °C | 1.71 °C | 0.74 °C
4 | Oc1cc(CNC(=S)/C=C/c2cc(O)c(O)c(Br)c2)cc(O)c1O | 7.83 °C | 17.7 °C | -0.76 °C | 20 °C | 0.53 °C | 0.97 °C | 4.09 °C | -1.06 °C | -0.83 °C | 7.15 °C | 0.11 °C | -0.88 °C | 0.71 °C | 0.57 °C | 0.49 °C | 0.42 °C | 0.39 °C | -1.08 °C | 0 °C | -0.03 °C
5 | Cc1ncc(CO)c(CO)c1O [Pyridoxine] | -0.85 °C | -0.2 °C | -0.29 °C | -0.26 °C | 0.08 °C | 0.33 °C | -0.63 °C | 0.26 °C | 0.41 °C | 0.66 °C | 0.81 °C | -0.02 °C | 0.53 °C | -0.09 °C | 0.25 °C | 0.62 °C | 0.03 °C | -0.36 °C | 0.12 °C | 0.24 °C
6 | N#Cc1c(O)c2c(-c3ccc(-c4ccccc4O)cc3)csc2[nH]c1=O | 3.04 °C | 1.32 °C | 1.46 °C | 0.82 °C | 0.95 °C | 0.52 °C | 1.91 °C | 1.2 °C | 0.5 °C | 1.96 °C | 1.29 °C | 0.51 °C | 0.84 °C | 0.75 °C | 0.45 °C | 0.66 °C | 0.88 °C | 0.58 °C | 1.99 °C | 0.62 °C
7 | COc1cc(OC)cc(N(CCNC(C)C)c2ccc3ncc(-c4cnn(C)c4)nc3c2)c1 | 1.85 °C | 0.09 °C | 0.12 °C | 0.43 °C | 0.07 °C | 0.6 °C | -0.54 °C | 0.61 °C | 2.34 °C | -0.45 °C | 1.81 °C | 2.46 °C | 0.37 °C | 0.27 °C | 0.3 °C | 0.28 °C | 0.45 °C | 0.74 °C | 2.14 °C | 0.41 °C
8 | CC(C)[C@H](CO)Nc1nc(Nc2cccc(Cl)c2)c2ncn(C(C)C)c2n1 [Purvalanol A] | 2.77 °C | 5.05 °C | 0.1 °C | 0.46 °C | 3.08 °C | 3.68 °C | 0.09 °C | 4.08 °C | 1.7 °C | 0.39 °C | 5.95 °C | 2.06 °C | 0.15 °C | 3.95 °C | 3.63 °C | 7.22 °C | 2.8 °C | 6.09 °C | 1.87 °C | 0.54 °C
9 | CC(C)(C)c1nc(-c2ccc(NC(=O)Nc3cccc(C(F)(F)F)c3)c3ccccc23)c2c(N)nccn12 [kira6] | 0.63 °C | 1.17 °C | 0.03 °C | 14.6 °C | 8.45 °C | 0.75 °C | 0.03 °C | 2.22 °C | 2.07 °C | 1.1 °C | 2.31 °C | 9.87 °C | 0.01 °C | 2.25 °C | 7.11 °C | 0.7 °C | 4.91 °C | 3.47 °C | 1.58 °C | -0.01 °C
10 | CN1CCN(S(=O)(=O)c2ccc(-c3cnc(N)c(C(=O)Nc4cccnc4)n3)cc2)CC1 | 1.13 °C | 1.53 °C | 1.31 °C | 0.13 °C | 0.5 °C | 1.05 °C | 0.28 °C | 1.13 °C | 2.21 °C | -0.31 °C | 3.58 °C | 0.11 °C | 0.29 °C | 1.18 °C | 0.73 °C | 0.63 °C | 0.87 °C | 2.43 °C | 1.65 °C | 0.85 °C
11 | Cc1c(C(=O)N2CCOc3ccc(-c4ccc(N)nc4)cc3C2)ccc(S(C)(=O)=O)c1F | -0.07 °C | 0.34 °C | 0.98 °C | 0.62 °C | 0.21 °C | 0.48 °C | -0.03 °C | 0.91 °C | 0.74 °C | 0.12 °C | 0.79 °C | 0.21 °C | 0.5 °C | 0.38 °C | 0.27 °C | 0.12 °C | 0.24 °C | 0.73 °C | 0.22 °C | 0.43 °C
12 | CCN(CC)CCCCNc1ncc2cc(-c3cc(OC)cc(OC)c3)c(NC(=O)NC(C)(C)C)nc2n1 | 0.87 °C | 0.35 °C | 0.92 °C | 0.87 °C | 0.05 °C | 0.05 °C | 0.72 °C | 0.6 °C | -0.08 °C | 0.18 °C | 1.08 °C | 0.28 °C | 0.67 °C | 0.06 °C | 0.5 °C | 0.93 °C | 0.47 °C | 0.79 °C | 0.83 °C | 0.46 °C
